This experiment concerns the target rat Cav1.2 (L-type), conducted at France lab site, Cacna1a (gene 25398) (UniProt P54282). The experiment can be described thus: ERF_FR_IC_rCACNA1C_Dihydropyridine: Eurofins (ERF) Calcium Ion Channel Binding (Dihydropyridine Site) LeadHunter Assay for rat Cav1.2 (L-type), conducted at France lab site. As for the experimental part:
ERF_FR_IC_rCACNA1C_Dihydropyridine is a biochemical, single-readout assay that uses extracted gene-proteins in a cell-free assay. Measurements were taken 1.5 hour after chemical dosing in a 96-well plate. See Cav1.2 (L-type) Rat Calcium Ion Channel Binding (Dihydropyridine Site) Assay, Cerep.ERF_FR_IC_rCACNA1C_Dihydropyridine is an assay component calculated from the ERF_FR_IC_rCACNA1C_Dihydropyridine assay. It is designed to measure radioligand binding using a type of binding reporter as detected by scintillation counting with radiometry technology.Data from the assay component ERF_FR_IC_rCACNA1C_Dihydropyridine was analyzed at the assay endpoint, ERF_FR_IC_rCACNA1C_Dihydropyridine, in the positive analysis fitting direction relative to DMSO as the negative control and baseline of activity. Using a type of binding reporter, loss-of-signal activity can be used to understand changes in binding as they relate to gene CACNA1C. To generalize the intended target to other relatable targets, this assay endpoint is annotated to the ion channel intended target family, where the subfamily is voltage gated (Calcium).
Rat brain cells are incubated for 90 minutes at room temprature with [3H]nitrendipine (0.25 nM) ligand and Nitrendipine as control inhibitor. Test Sample Requirements: Minimum for 1) Screen: 60 ul of 10 mM stock -OR- 1 mg (pre-weighed) for 10 uM final testing. […]

Molecules are shown by their SMILES. Calls of active or inactive are those of the source. How the source made its calls: active means hit-call score of the fitted dose curve at least 0.9, where 1 is the maximum; inactive means score below 0.9.

rat Cav1.2 (L-type), conducted at France lab site, Cacna1a (gene 25398), sequence (P54282 whole entry, looked up): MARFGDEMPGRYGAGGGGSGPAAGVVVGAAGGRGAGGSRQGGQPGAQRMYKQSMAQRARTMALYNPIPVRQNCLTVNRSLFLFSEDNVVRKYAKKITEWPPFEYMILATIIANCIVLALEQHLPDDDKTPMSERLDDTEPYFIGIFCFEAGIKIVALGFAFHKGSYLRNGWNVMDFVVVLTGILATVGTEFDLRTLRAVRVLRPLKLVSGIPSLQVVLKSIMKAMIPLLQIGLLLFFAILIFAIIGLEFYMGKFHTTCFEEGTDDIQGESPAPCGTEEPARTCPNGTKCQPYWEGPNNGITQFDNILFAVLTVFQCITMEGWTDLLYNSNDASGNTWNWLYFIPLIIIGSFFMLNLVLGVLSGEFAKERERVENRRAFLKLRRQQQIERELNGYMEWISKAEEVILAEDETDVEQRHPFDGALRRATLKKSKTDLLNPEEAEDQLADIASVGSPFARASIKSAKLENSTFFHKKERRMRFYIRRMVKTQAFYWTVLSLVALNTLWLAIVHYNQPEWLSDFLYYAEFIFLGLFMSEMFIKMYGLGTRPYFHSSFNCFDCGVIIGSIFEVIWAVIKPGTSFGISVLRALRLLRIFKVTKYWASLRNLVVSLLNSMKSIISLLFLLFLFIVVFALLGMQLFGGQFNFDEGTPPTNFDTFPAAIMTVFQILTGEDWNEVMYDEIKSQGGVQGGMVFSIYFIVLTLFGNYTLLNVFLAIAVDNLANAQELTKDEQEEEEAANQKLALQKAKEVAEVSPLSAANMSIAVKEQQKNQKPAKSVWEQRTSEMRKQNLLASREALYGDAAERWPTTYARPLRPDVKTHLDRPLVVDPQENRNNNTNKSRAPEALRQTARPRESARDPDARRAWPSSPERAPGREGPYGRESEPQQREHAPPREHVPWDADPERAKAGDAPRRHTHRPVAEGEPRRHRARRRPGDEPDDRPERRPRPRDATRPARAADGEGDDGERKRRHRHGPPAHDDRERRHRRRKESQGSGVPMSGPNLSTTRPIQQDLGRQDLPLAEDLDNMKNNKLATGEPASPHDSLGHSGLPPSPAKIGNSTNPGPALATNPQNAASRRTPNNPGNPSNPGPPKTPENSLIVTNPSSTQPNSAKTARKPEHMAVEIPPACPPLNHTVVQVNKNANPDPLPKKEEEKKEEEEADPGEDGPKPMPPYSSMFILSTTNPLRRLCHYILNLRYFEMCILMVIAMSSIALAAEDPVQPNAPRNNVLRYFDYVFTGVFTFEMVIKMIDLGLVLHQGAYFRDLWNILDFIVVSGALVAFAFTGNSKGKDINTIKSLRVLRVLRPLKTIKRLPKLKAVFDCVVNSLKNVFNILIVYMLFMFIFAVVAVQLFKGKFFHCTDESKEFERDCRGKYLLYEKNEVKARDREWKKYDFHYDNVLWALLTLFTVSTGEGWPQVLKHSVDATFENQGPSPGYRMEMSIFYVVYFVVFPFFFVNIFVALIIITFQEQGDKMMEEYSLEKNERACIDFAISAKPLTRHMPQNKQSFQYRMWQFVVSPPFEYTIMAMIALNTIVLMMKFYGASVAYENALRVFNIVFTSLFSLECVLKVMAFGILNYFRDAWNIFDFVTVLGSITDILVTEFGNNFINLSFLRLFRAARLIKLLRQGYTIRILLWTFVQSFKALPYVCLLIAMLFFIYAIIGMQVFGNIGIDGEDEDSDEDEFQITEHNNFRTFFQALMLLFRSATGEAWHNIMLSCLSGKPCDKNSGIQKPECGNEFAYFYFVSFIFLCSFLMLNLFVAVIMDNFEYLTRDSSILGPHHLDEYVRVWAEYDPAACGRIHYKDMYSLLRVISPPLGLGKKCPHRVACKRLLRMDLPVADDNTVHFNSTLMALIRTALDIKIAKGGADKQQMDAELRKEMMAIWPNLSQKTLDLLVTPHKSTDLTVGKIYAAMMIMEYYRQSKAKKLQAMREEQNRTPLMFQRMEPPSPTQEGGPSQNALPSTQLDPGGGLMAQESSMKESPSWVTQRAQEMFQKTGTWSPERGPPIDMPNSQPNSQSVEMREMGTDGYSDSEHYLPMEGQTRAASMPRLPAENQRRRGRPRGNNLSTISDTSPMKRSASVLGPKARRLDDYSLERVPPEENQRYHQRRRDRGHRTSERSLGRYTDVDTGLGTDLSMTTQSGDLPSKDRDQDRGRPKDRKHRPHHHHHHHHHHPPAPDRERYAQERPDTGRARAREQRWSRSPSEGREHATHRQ

On to `CCCCC[C@H](O)CC(=O)CCc1ccc(O)c(OC)c1`, for which the result was inactive.

The record behind these values is PubChem BioAssay AID2284172 (EPA ToxCast).
